“And” between values parts separate entries of the source, which are not always exact repeats. Equal values may be shown once. Results filed as inconclusive are left out. The source made the active and inactive calls. The call rests on the fitted dose curve; in most records, active means well fitted curve in the direction sought with a large enough effect in the repeat runs; inconclusive means weak or mixed curves; inactive means no such curve, though single readings can be large; an effect the other way counts as inactive or inconclusive.
What was measured:
[1] = A CellTox Green Cytotoxicity Assay to monitor cytotoxicity in HEK293 cells - 40 hour (AID 1224871); further: nearly all actives have a fitted effect of over 45% in size
Summary of the method: (§1)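 Fluorescence intensity, read at 0, 8, 16, 24, 32 and 40 h of compound treatment, reflected dye binding to DNA of dead HEK293 cells; compounds (23 nL, DMSO) were added 5 h after plating cells with reagent.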

[2] = qHTS RealTime-Glo MT Cell Viability Assay in HEK293 cells - 16 hour (AID 1224872); further: nearly all actives have a fitted effect of over 50% in size; on activity change, negative = cytotoxicity: top concentration of the series differs between compounds
Summary of the method: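 Quantitative high-throughput screen of the Tox21 10K library in HEK293: cells and RealTime-Glo reagents plated together, compound added at 5 h, luminescence monitored through 40 h at 37 C.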

[3] = qHTS RealTime-Glo MT Cell Viability Assay in HepG2 cells - 8 hour (AID 1224873); further: nearly all actives have a fitted effect of over 55% in size
Summary of the method: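 HepG2 cells mixed with RealTime-Glo MT reagents (NanoLuc plus cell-permeant prosubstrate) were seeded at 600 cells/well, incubated 5 h at 37 C/5% CO2, then pinned with compounds in DMSO; nonlytic luminescence tracked viability during 40 h treatment.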

[4] = A CellTox Green Cytotoxicity Assay to monitor cytotoxicity in HEK293 cells - 24 hour (AID 1224875); further: nearly all actives have a fitted effect of over 45% in size; on activity change: series mostly up to about 77 µM
Summary of the method: as §1

[5] = A CellTox Green Cytotoxicity Assay to monitor cytotoxicity in HepG2 cells - 16 hour (AID 1224876); further: nearly all actives have a fitted effect of over 45% in size
Summary of the method: (§2)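 Using 1536-well format, dye-containing HepG2 suspension was seeded, allowed 5 h at 37 C/5% CO2, dosed by pintool with compounds, positive and negative controls, and imaged for fluorescence across 40 h.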

[6] = A CellTox Green Cytotoxicity Assay to monitor cytotoxicity in HepG2 cells - 24 hour (AID 1224878); further: nearly all actives have a fitted effect of over 45% in size
Summary of the method: as §2

[7] = A CellTox Green Cytotoxicity Assay to monitor cytotoxicity in HepG2 cells - 40 hour (AID 1224879); further: nearly all actives have a fitted effect of over 40% in size
Summary of the method: as §2

[8] = qHTS RealTime-Glo MT Cell Viability Assay in HEK293 cells - 0 hour (AID 1224880); further: nearly all actives have a fitted effect of over 45% in size; on activity change, negative = cytotoxicity: top concentration of the series differs between compounds
Summary of the method: (§3)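 Viable HEK293 cells reduce a cell-permeant prosubstrate; the product diffuses out and is consumed by NanoLuc in the medium to give light. Compounds went in after a 5 h incubation and plates were read over the treatment course.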

[9] = qHTS RealTime-Glo MT Cell Viability Assay in HepG2 cells - 32 hour (AID 1224877); further: nearly all actives have a fitted effect of over 55% in size
Summary of the method: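 Compound treatment began 5 h after plating HepG2 cells (600/well) with NanoLuc luciferase and prosubstrate. Plates stayed at 37 C for 40 h; luminescence was captured at six time points, 0 h through 40 h.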

[10] = qHTS RealTime-Glo MT Cell Viability Assay in HEK293 cells - 40 hour (AID 1224874); conditions: RealTime-Glo luminescence; max response: hits give low values; further: nearly all actives have a fitted effect of over 50% in size
Summary of the method: as §3
On the % scale 0 is the no-effect control and ±100 the full control effect; potency means the concentration at half of the fitted maximal effect.

[C-]1=CC=CC1.[Cl][Zr+2][Cl].c1cc[cH-]c1
inactive: Potency [1] | Potency [2] | Potency [3] | Potency [4] | Potency [5] | Potency [6] | Potency [7] | Potency [8]

CCCCc1ccccc1
inactive: Potency [1] | Potency [2] | Potency [3] | Potency [4] | Potency [5] | Potency [9] | Potency [6] | Potency [7] | Potency [8]

CN1C(=O)[C@@H](NC(=O)c2cc3ccccc3[nH]2)N=C(c2ccccc2)c2ccccc21
inactive: Potency [1] | Potency [2] | max response [10] 20% | Potency [4] | Potency [5] | Potency [9] | Potency [6] | Potency [7] | Potency [8]

CCCCCCC[CH2][Sn]([Cl])([Cl])[CH2]CCCCCCC
inactive: Potency [1] | Potency [2] | max response [10] -19.1% | Potency [4] | Potency [5] | Potency [9] | Potency [6] | Potency [7] | Potency [8]

Clc1c(Cl)c(Cl)c(Cl)c(Cl)c1Cl
inactive: cytotoxicity increase [1] -20.6% [at 6.97 µM] | activity change, negative = cytotoxicity [2] 3.93% [at 6.97 µM] | viability change, negative = cytotoxic [3] 1.69% [at 6.97 µM] | activity change [4] -16.1% [at 6.97 µM, hits give high values] | cytotoxicity increase [5] 0.26% [at 6.97 µM] | activity change, negative = cytotoxic [9] 0.7% [at 6.97 µM] | cytotoxicity [6] 0.224% [at 6.97 µM] | cytotoxicity increase [7] -0.205% [at 6.97 µM] | activity change, negative = cytotoxicity [8] 2.6% [at 6.97 µM]

Clc1ccc(C2(Cn3cncn3)OCCO2)c(Cl)c1
inactive: Potency [1] | Potency [2] | Potency [3] | Potency [4] | Potency [5] | Potency [9] | Potency [7]

Cc1ccc(C)c2ccccc12
inactive: Potency [2] | Potency [3] | Potency [5] | Potency [9] | Potency [6] | Potency [7] | Potency [8]
active: Potency [1] 38.9 µM

O=C1C(Cl)=C(Cl)C(=O)C(Cl)=C1Cl
active: Potency [1] 17.3 µM and 19.5 µM | Potency [2] 27.4 µM | Potency [3] 43.5 µM and 21.9 µM | Potency [4] 21.8 µM and 24.5 µM | Potency [5] 48.8 µM and 19.5 µM | Potency [6] 24.5 µM and 17.4 µM | Potency [7] 21.8 µM and 17.4 µM | Potency [8] 3.08 µM and 9.77 µM

O.O.O.O.O.O.O.O=S(=O)([O-])[O-].[Co+2]
inactive: Potency [1] | Potency [2] | max response [10] 0.267% | Potency [4] | Potency [5] | Potency [9] | Potency [6] | Potency [7] | Potency [8]

O.O.O.O.O.O.O=S(=O)([O-])[O-].[Ni+2]
inactive: Potency [1] | Potency [2] | Potency [3] | Potency [4] | Potency [5] | Potency [9] | Potency [7] | Potency [8]

C=Cc1cccc(CCl)c1
inactive: Potency [1] | Potency [2] | max response [10] 4.68% | Potency [4] | Potency [5] | Potency [9] | Potency [6] | Potency [7] | Potency [8]

N#CCCl
inactive: Potency [1] | Potency [2] | Potency [3] | Potency [4] | Potency [5] | Potency [9] | Potency [6] | Potency [7] | Potency [8]

COP(=S)(OC)Oc1nc(Cl)c(Cl)cc1Cl
inactive: Potency [1] | Potency [2] | max response [10] -0.946% | Potency [4] | Potency [5] | Potency [9] | Potency [6] | Potency [7] | Potency [8]

O=[N+]([O-])c1ccccc1-c1ccccc1
inactive: Potency [1] | Potency [2] | Potency [3] | Potency [4] | Potency [5] | Potency [9] | Potency [7] | Potency [8]

O=c1[nH]c2cc(Cl)ccc2n1C1CCNCC1
inactive: Potency [1] | Potency [2] | max response [10] 4.84% | Potency [4] | Potency [5] | Potency [9] | Potency [7] | Potency [8]

c1ccc(N=NNc2ccccc2)cc1
active: Potency [1] 45.2 µM and 43.6 µM | Potency [4] 50.7 µM | Potency [7] 49 µM
inactive: Potency [2] | Potency [9] | Potency [8]

CCC[CH2][Sn]([CH2]CCC)([CH2]CCC)[CH2]CCC
active: Potency [1] 12.3 µM | Potency [2] 9.77 µM | Potency [10] 7.76 µM | Potency [4] 17.4 µM | Potency [5] 17.4 µM | Potency [9] 4.9 µM | Potency [7] 11 µM

N#CC(C#N)=NNc1cccc(Cl)c1
inactive: Potency [3] | Potency [4]
active: Potency [1] 49 µM | Potency [10] 5.49 µM | Potency [9] 21.9 µM | Potency [7] 12.3 µM | Potency [8] 38.9 µM

CCCN
inactive: Potency [1] | Potency [2] | Potency [4] | Potency [5] | Potency [9] | Potency [6] | Potency [7] | Potency [8]

NC1CCC(CC2CCC(N)CC2)CC1 (configuration not stated)
inactive: Potency [1] | Potency [2] | Potency [4] | Potency [5] | Potency [9] | Potency [6] | Potency [7] | Potency [8]

CN1CCc2cc(Cl)c(O)cc2[C@H]2c3ccccc3CC[C@@H]21
inactive: Potency [1] | Potency [3] | Potency [4] | Potency [5] | Potency [9] | Potency [6] | Potency [7] | Potency [8]

CCOP(=S)(NC(C)C)Oc1ccccc1C(=O)OC(C)C (configuration not stated)
inactive: Potency [1] | Potency [3] | Potency [4] | Potency [5] | Potency [6]
active: Potency [10] 43.6 µM | Potency [7] 38.9 µM

Cc1ccn2nc(S(=O)(=O)Nc3c(F)cccc3F)nc2n1
inactive: Potency [1] | Potency [2] | Potency [4] | Potency [5] | Potency [9] | Potency [6] | Potency [7] | Potency [8]

COP(=O)(OC)O/C(=C\Cl)c1cc(Cl)c(Cl)cc1Cl
inactive: Potency [1] | Potency [2] | max response [10] 0.507% | Potency [4] | Potency [5] | Potency [8]

Source: PubChem BioAssay (Tox21)
